Experimental data: PubChem BioAssay AID1159580 (chemical genetic matrix, 2015)
The campaign covered roughly 5,500 compounds. About 2,000 (36%) were called active. Not shown: some 18% with an inconclusive outcome. Rule as the data show it: active = normalized growth mostly below about 0.91 (no sharp cut-off); inconclusive = no clear call, values can overlap the other calls; inactive = mostly above about 0.92. This is one part of the list.

Assay: chemical genetic growth profiling, strain panel (AID 1159580);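 also: tested at 20 µM; growth read once vehicle control cultures reached saturation at 30 °C; 1 = growth at the plate median or of vehicle wells; lower values mean less growth of the strain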
Conditions: S. cerevisiae deletion strains, growth OD
[1] = locus YDR150W, strain NUM1, active compounds read low
[2] = locus YGR078C, strain PAC10, active compounds read low
[3] = locus YMR263W, strain SAP30, active compounds read low
[4] = locus YPL055C, strain LGE1, active compounds read low

Measured: normalized growth

CCN(CC)C(=O)N[C@@H]1C[C@@H]2c3cccc4[nH]cc(c34)C[C@H]2N(C)C1
inactive: locus YAL040C, strain CLN3, active compounds read low 1 | locus YCL061C, strain MRC1 (second series), active compounds read low 1.01 | [1] 1 | locus YDR363W, strain ESC2, active compounds read low 1.01 | locus YER002W, strain NOP16, active compounds read low 0.995 | [2] 1.01 | [3] 1 | locus YMR307W, strain GAS1, active compounds read low 1.01 | locus YNL128W, strain TEP1, active compounds read low 1.01 | locus YNL175C, strain NOP13, active compounds read low 0.993 | locus YNL197C, strain WHI3, active compounds read low 0.995 | locus YNL224C, strain SQS1, active compounds read low 1.02 | locus YOR083W, strain WHI5 (second series), active compounds read low 1.01 | [4] 1.01

COC(CNc1cccc(Cl)c1C#N)OC
inactive: locus YAL013W, strain DEP1, active compounds read low 0.997 | locus YBR229C, strain ROT2, active compounds read low 0.994 | locus YDL101C, strain DUN1, active compounds read low 0.983 | locus YDL134C, strain PPH21, active compounds read low 0.961 | [1] 1.01 | locus YEL061C, strain CIN8, active compounds read low 0.971 | [2] 0.989 | locus YGR229C, strain SMI1, active compounds read low 0.978 | locus YHR030C, strain SLT2, active compounds read low 0.944 | locus YHR087W, strain rtc3, active compounds read low 0.98 | locus YJL187C, strain SWE1, active compounds read low 0.981 | locus YJR043C, strain POL32, active compounds read low 0.989 | locus YJR075W, strain HOC1, active compounds read low 0.958 | locus YLR039C, strain RIC1, active compounds read low 0.983 | locus YLR058C, strain SHM2 (second series), active compounds read low 0.989 | locus YLR085C, strain ARP6, active compounds read low 0.931 | locus YLR262C, strain YPT6, active compounds read low 0.979 | locus YML094W, strain GIM5, active compounds read low 0.953 | locus YMR219W, strain ESC1, active compounds read low 0.986 | [3] 1.01 | locus YNL153C, strain GIM3, active compounds read low 0.946 | locus YNL298W, strain CLA4 (second series), active compounds read low 0.979 | locus YNL322C, strain KRE1, active compounds read low 0.98 | locus YNR030W, strain Alg12, active compounds read low 0.976 | [4] 1.03 | locus YPL241C, strain CIN2, active compounds read low 0.95 | locus YPR135W, strain CTF4, active compounds read low 0.957
